The source of these data is PubChem BioAssay AID2234 (The Scripps Research Institute Molecular Screening Center, 2010).

Structures are written as SMILES. Hit rate of the full screen: of about 320,000 compounds, about 480 (0.15%) were called active. Many of the other results were omitted from the sample, so actives are more common in it than they were. Unmarked numbers belong to inactive results. Rule as the data show it: active = inhibition above about 33%; inactive = the rest.

Sequence of Lytic switch protein BZLF1 (Epstein-Barr virus (strain B95-8)) (P03206 whole entry, looked up): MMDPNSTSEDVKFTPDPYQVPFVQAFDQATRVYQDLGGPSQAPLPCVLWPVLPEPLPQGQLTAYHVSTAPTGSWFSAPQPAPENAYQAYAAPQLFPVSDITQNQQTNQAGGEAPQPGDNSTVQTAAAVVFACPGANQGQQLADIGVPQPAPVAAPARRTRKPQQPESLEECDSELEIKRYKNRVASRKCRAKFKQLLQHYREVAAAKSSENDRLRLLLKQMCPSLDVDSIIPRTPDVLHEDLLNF

The assay has as its target Lytic switch protein BZLF1 (Epstein-Barr virus (strain B95-8)) (UniProt P03206). In words: Zta-DNA interaction blockers, Epstein-Barr virus – biochemical, fluorescence polarization, single concentration, counter-screen for EBNA-1 inhibitor project, primary screen (AID 2234). Particulars: ZTA-DNA binding, at 11 µM, active compounds read high.
A word on the inhibition: it is the change of the read-out against control, counted positive when it falls. Regarding `O=C(COC(=O)c1ccc(S(=O)(=O)Nc2ccccc2)cc1)NCC1CCCO1` (centres undefined), the inhibition is 1.03%. Regarding `CC(C)C(=O)N1CCC2(CC1)Oc1ccc(F)cc1C(=O)C21CC(c2ccccc2)=NO1` (centres undefined), the inhibition is 7.48%. With `CCCC(C)C(=O)Nc1ccc(NC(C)=O)cc1` (centres undefined), the inhibition was -5.74%. Turning to `Cc1ccc(Cc2nnc(SCC(=O)Nc3ccc(C)cc3C)[nH]c2=O)cc1`, the inhibition was 2.99%. On to `O=C(Nc1ccccc1)c1cc2ccccc2[nH]1`, for which the inhibition was -12.6%. Take `C#CCOCCOCCOCCNc1nc(N2CCN(C(=O)CCCCCCCCCCNC(=O)[C@H](CCCCN)n3cc(C)nn3)CC2)nc(N2CCN(C(=O)CCCCCCCCCCNC(=O)[C@H](CO)n3cc(CCCSC)nn3)CC2)n1`: the inhibition is 12.7%. In the case of `CCSc1sc(CC)cc1C=O`, the inhibition was 3.38%. Take `O=C(c1cc(S(=O)(=O)N2CCOCC2)ccc1Cl)N1CCOCC1`: the inhibition was 17.7%.

As to `CC[N+](C)(CC)CCC[n+]1c(-c2ccccc2)c2cc(N)ccc2c2ccc(N)cc21`, the inhibition was 76.6% (active).

Regarding `CC(=O)NNC1=Nc2ccccc2N(C)C(C)C1` (centres undefined), the inhibition is -9.35%.

As to `CCOc1ncccc1C(=O)OCC(=O)N1c2ccccc2CC1C` (centres undefined), the inhibition was 6.32%. As for `COc1ccccc1P(=O)(c1ccccc1)c1ccccc1NC(C)=O` (centres undefined), the inhibition was 6.44%. Take `COC(=O)Nc1ccc(S(=O)(=O)N(C)CC(F)(F)C(F)F)cc1`: the inhibition is 9.51%.

For `Cc1ccc(C)c(OCC(=O)NNC(=O)C2CCC2)c1`, the inhibition was 1.86%. To `CCc1nn(CCCC(=O)Nc2ccc(C)cc2C)c(=O)c2cc3occc3n12` belongs -0.14%; to `CCOC(=O)CNc1nc(Cl)nc(Nc2ccccc2)n1`, 3.82%. As for `CSc1nnc(SCc2nc3sc(C(=O)O)c(C)c3c(=O)[nH]2)s1`, the inhibition was 41.9% (active). The figure for `COc1ccc(S(=O)(=O)/N=C2\C=C(NS(=O)(=O)c3ccccc3)C(=O)c3ccccc32)cc1` is 7.31%; for `Cc1nc(N)c(Br)c(C)c1Br` it is 10.1%. To `COc1ccc(/C=C/CN2CCCC(C(=O)c3cc(F)ccc3F)C2)cc1` (centres undefined) belongs -3.1%. As for `COc1ccc(N2CCN(C3CCCCC3NS(=O)(=O)c3ccccc3)CC2)cc1` (centres undefined), the inhibition is -13.4%. `COc1cc(NC(=S)N2CCCC(C)C2)c(OC)cc1Cl` (centres undefined): the inhibition was 1.82%. Regarding `COC(=O)c1cc(N2CCNCC2)nc2ccccc12`, the inhibition was 5.41%. Regarding `COc1cc(C2C(C(=O)c3cccs3)=C(O)C(=O)N2CCN2CCOCC2)ccc1OCCC(C)C` (centres undefined), the inhibition was -2.28%.

As to `C=C(Cl)COC(=O)C1C2C=CC(C2)C1C(=O)O` (centres undefined), the inhibition is -6.87%. Take `COc1ccc(C)cc1NC(=O)CN1c2cccc3cccc(c23)S1(=O)=O`: the inhibition was -1.52%.

`COC(=O)c1ccc(CN2CCN(CCCc3ccccc3)C(CCO)C2)cc1` (centres undefined): the inhibition is -17.9%.

As to `CC1CCC2(CC1)NC(=O)N(CC(=O)c1cccn1C)C2=O` (centres undefined), the inhibition was -3.24%. The figure for `O=C(NC1CCCCC1)N1CCc2[nH]c3ccccc3c2C1` is -20.7%; for `CCOC(=O)CC(NC(=O)C1c2ccccc2Oc2ccccc21)c1ccc(C)cc1` (centres undefined) it is 2.93%. Turning to `CCOc1cc(-c2noc(CCCC(=O)NC3CCCCC3)n2)ccc1OC`, the inhibition was -2.96%. Take `COc1ccc(C(C(=O)NCC2CCCO2)N(C(=O)Cn2nnc3ccccc32)c2ccc(NC(C)=O)cc2)cc1OC` (centres undefined): the inhibition is -7.72%.

`Cc1ccc(C(=O)c2coc3ccc(O)c(CN(C)C)c23)cc1`: the inhibition was -9.15%. For the compound `CC(C)c1ccc(-c2nn[nH]n2)cc1`, the inhibition was -11.4%. As for `CCCCC(C(=O)NC(C)(C)C)N(Cc1ccccc1)C(=O)c1snc(C(N)=O)c1N` (centres undefined), the inhibition is -11.4%. In the case of `CCC1=C(OC(=O)N(CC)CC)N2C(=O)OC(=NCC3CC3)[C@]2(C)[C@H]2C1=CC[C@H]1C(=O)N(CC(=O)OC)C(=O)[C@H]12`, the inhibition was 14%. On to `C#CCOCCOCCOCCNc1nc(N2CCN(C(=O)CCCCCCCCCCNC(=O)Cn3cc(CCCCCN)nn3)CC2)nc(N2CCN(C(=O)CCCCCCCCCCNC(=O)[C@H](CO)n3cc(CCCSC)nn3)CC2)n1`, for which the inhibition is 24.8%. With `COc1ccc(N2CCN(C(=O)CN3C(=O)COc4ccccc43)CC2)cc1`, the inhibition is 49.2% (active).

Regarding `O=C(O)Cc1csc(NC(=O)CSc2nnnn2-c2ccc(O)cc2)n1`, the inhibition is 2.08%. `O=C(CCn1c(=S)[nH]c2cc3c(cc2c1=O)OCO3)NCc1ccc(Cl)cc1`: the inhibition is 2.43%. As to `CCOC(=O)CN(C(=O)COc1nc(C)cc(C)c1C#N)c1ccc(Cl)cc1`, the inhibition is 3.1%. `COC(=O)C1CCN(C(=O)c2cc(=O)[nH]c3ccccc23)CC1`: the inhibition was -3.43%. For `COc1ccccc1CNS(=O)(=O)c1c(C)[nH]c(C)c1C(=O)N1CCCCC1`, the inhibition is -3.2%. Consider `CC1(C)O[C@@H]2CC3C4C[C@H](F)C5=CC(=O)C=CC5(C)C4C(O)CC3(C)[C@]2(C(=O)CO)O1` (some centres undefined), for which the inhibition is 3.09%. To `COc1cccc(NC(=O)CN2CCN(CC(=O)Nc3ccccc3Cl)CC2)c1` belongs 4.73%; to `CC(NC(=S)NNS(=O)(=O)c1ccc(C(C)(C)C)cc1)c1ccccc1` (centres undefined), -5.57%. For the compound `O=C(CNS(=O)(=O)c1ccc2ccccc2c1)Nc1ccc(F)c(F)c1F`, the inhibition is 15.3%.

Take `CCCC(C)n1[nH]c(=O)c2c(C)cc(C)nc21` (centres undefined): the inhibition was 11.1%. With `NC(=O)C1CCN(C(=O)c2ccc3c(=O)n(Cc4cccc(Br)c4)c(=S)[nH]c3c2)CC1`, the inhibition was -10.6%. As to `CC(NC(=O)c1cccc2ccccc12)c1ccc2c(c1)CCCC2` (centres undefined), the inhibition was -9.25%. Turning to `CC(C(=O)N(C)CC(=O)Nc1ccccc1C(F)(F)F)N1C(=O)c2ccccc2C1=O` (centres undefined), the inhibition was -0.42%. Turning to `COC(=O)c1ccccc1NC(=O)C1CCN(C(=O)N2CCOc3ccccc32)CC1`, the inhibition is -14.3%.

Take `CCC1Oc2ccccc2N(CC(=O)NCCCN2CCN(CC)CC2)C1=O` (centres undefined): the inhibition is -3.45%.

In the case of `COc1ccc(N2CC(NS(=O)(=O)c3ccc4ccccc4c3)CC2=O)cc1` (centres undefined), the inhibition was -13.8%.

`CC(=O)Nc1ccc(NC(=O)C2CCCN2S(=O)(=O)c2cccc(C(F)(F)F)c2)cc1` (centres undefined): the inhibition is 17.1%. The figure for `Cc1ccc(C2=NN(C(=O)CSc3nc(N)cc(N)n3)C(c3ccco3)C2)cc1` (centres undefined) is 0.17%. Consider `Cc1ccc(N2CCN(S(=O)(=O)N(C)C)CC2)cc1Cl`, for which the inhibition was 10.4%. Consider `O=C(NCC(=O)N1CCC2(CC1)NCCc1[nH]cnc12)c1ccc(Br)cc1`, for which the inhibition was -4.85%. `CCC(C)(C)n1nnnc1C(c1cccs1)N1CCN(c2nc3ccccc3s2)CC1` (centres undefined): the inhibition was 4.48%.

As for `CN(C)Cc1ccccc1C1(O)c2ccccc2CSc2ccccc21` (centres undefined), the inhibition is -3.19%. As for `CCC(C)OC(=O)C(C)Oc1ccc(-c2ccccc2)cc1` (centres undefined), the inhibition was -16.6%. For `O=C(O)C1CCCN1C1=NS(=O)(=O)c2ccccc21` (centres undefined), the inhibition was 9.03%. To `C=CCn1c(SCC(=O)NC(=O)Cc2ccccc2)nc2ccccc2c1=O` belongs -2.81%; to `Cc1cccc(-n2cnc(C(=O)Nc3cccnc3)c2)n1`, -4.78%; to `CCCCNC(=O)C1(O)c2ccccc2NC(=O)N1c1ccc(Cl)cc1` (centres undefined), 2.71%. With `Cc1cc(OC(=O)c2ccccc2Cl)ccc1N1C(=O)CCC1=O`, the inhibition is -5.62%. As to `CC(=O)Nc1c2c(nn1-c1ccc(C)cc1C)CS(=O)C2` (centres undefined), the inhibition is -22.1%. On to `CCN1C(=O)C(=O)N(CC(=O)Nc2cc(C)ccc2C)C1=O`, for which the inhibition is 9.39%.

`CCc1cccc(NC(=S)N(CCN(C)C)C2CCN(C(C)C)CC2)c1`: the inhibition is -6.22%. The figure for `COc1ccc(OC)c(NC(=O)CSc2nc(N)c(-c3ccccc3)c(=O)[nH]2)c1` is -8.96%; for `FC(F)(F)c1ccc2c3n(nc2c1)CCN=C3c1ccc(Cl)cc1` it is 0.92%. The figure for `O=C(COc1cccc(F)c1)Oc1ccc(C(=O)c2ccccc2)cc1` is 12.6%; for `CSc1ccccc1NC(=O)c1ccc2c(c1)CCN2S(C)(=O)=O` it is 14.6%. As for `Cc1ccc(C2NC(=S)NC3=C2N2CCC3CC2)cc1` (centres undefined), the inhibition was -11.6%. On to `CN(C(=O)CN1C(=O)CCSc2ccc(S(=O)(=O)N3CCCC3)cc21)c1ccccc1`, for which the inhibition is 4.65%. For the compound `N#C/C=C1\Sc2ccccc2C(=O)N1CC(=O)N1CCN(S(=O)(=O)c2ccccc2)CC1`, the inhibition is -8.28%. Regarding `O=C(COC(=O)c1cc(=O)[nH]c2ccccc12)NCc1cccc(Cl)c1`, the inhibition was -4.76%. Take `Cc1ccc2c(C)c(C(=O)N3CCN(c4ccncc4)CC3)oc2c1C`: the inhibition is 1.76%. As to `CC(=O)N(C)c1ccc(NC(=O)C(F)(F)F)cc1`, the inhibition is -2.47%. On to `CCN1CCN(CCNC(=O)c2ccc(/C=C3/Sc4ccccc4N(Cc4cccc(C)c4)C3=O)cc2)CC1`, for which the inhibition is 56.8% (active). With `CN1/C(=c2/s/c(=C3/C(=O)N(c4ccccc4)NC3=Nc3ccccc3)n(C)c2=O)C(C)(C)c2ccccc21`, the inhibition was 7.42%.

As to `COc1ccc(N(CC(=O)Nc2ccc(F)c(F)c2)S(=O)(=O)c2c(C)[nH]c(=O)[nH]c2=O)cc1`, the inhibition is 3.47%. For `O=C(OCC1OC(Oc2ccc(O)cc2)C(O)C(O)C1O)c1ccccc1` (centres undefined), the inhibition was -3.45%. The figure for `Cc1sc2nc(CSCC(=O)NC3CCCCC3)[nH]c(=O)c2c1C` is -20.2%.
